# Results published in PubChem BioAssay (NCATS).
# Inconclusive results are not listed. Where a call stands in place of a potency, no number is given. Calls of active or inactive are those of the source. Unless noted, calls come from the whole dose curve; as a rule, active = well fitted curve in the direction sought with a large enough effect; inconclusive = small, poorly fitted or top-dose-only effect, or another doubt; inactive = no such curve, though single readings can be large; an effect the other way counts as inactive or inconclusive.
# Tests used:
# [1] = molecular target: Cytochrome P450 3A4 (Homo sapiens) (UniProt P08684); assay: qHTS Assay for Inhibitors and Substrates of Cytochrome P450 3A4 (AID 884); note: nearly all actives have a fitted effect of over 50% in size
# Method in brief: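 20 nM human CYP3A4 with 25 uM Luciferin-PPXE (at KM) in 200 mM KPO4, preincubated 10 min with compound; NADPH regeneration started a 60 min RT reaction. Luciferin detected by luminescence, normalized to 57 uM ketoconazole as full inhibition.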
# [2] = Confirmation and Secondary Assay for Modulators of Hemoglobin Beta Chain Splicing at IVS2 654 locus (AID 910);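 note: per-well total GFP intensity by laser scanning cytometry after 2-day treatment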
# Method in brief: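 HeLa cells stably carrying EGFP interrupted by mutant beta-globin IVS2-654 intron (CMV-driven) were treated with compound for 2 days at 37C; corrected splicing was scored as total peak GFP intensity per well (488 nm excitation, 500-520 nm emission).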
# [3] = Confirmation and Secondary Assay for Modulators of Hemoglobin Beta Chain Splicing at IVS2 705 locus (AID 930);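 note: HeLa cells stably expressing the EGFP-705 splicing reporter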
# Method in brief: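 Restored EGFP fluorescence after 2-day compound exposure reports splicing correction in IVS2-705 EGFP reporter HeLa cells; positive control was 500 nM splice-blocking PNA oligo. Signal measured as well total peak GFP intensity (488 nm excitation).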
# [4] = qHTS Assay for Lipid Storage Modulators (AID 1519; calls by dose curve); settings: Drosophila S3 cells, BODIPY lipid droplet/cell ratio, laser cytometry, cells loaded with oleic acid; for activity change, negative = inhibition: at 57.5 µM (top of the series)
# Method in brief: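 Cells seeded at 5,000 per well were treated with compounds over a concentration series and loaded with oleic acid (400 uM, as added). Lipid droplet fluorescence (488 nm excitation, 500-530 nm channel) was read by laser-scanning cytometry and normalized to 20 uM Triacsin C.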
# [5] = molecular target: Ubiquitin carboxyl-terminal hydrolase 1 (Homo sapiens) (UniProt O94782); assay: Inhibitors of USP1/UAF1: Pilot qHTS (AID 504865);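 note: rhodamine fluorescence freed from ubiquitin-rhodamine substrate followed over time; top concentration of the series differs between compounds; nearly all actives have a fitted effect of over 35% in size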
# Method in brief: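 1nM USP1/UAF1 + cpd, 15 min RT; start w/ Ub-Rho 150nM final; kinetic FL 480/540 nm, 6 reads q60 s. Buffer 50mM HEPES pH 7.8, 0.5mM EDTA, 1mM TCEP, 0.01% Tween-20, 0.1 mg/ml BSA.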
# [6] = molecular target: Luciferin 4-monooxygenase (Photinus pyralis) (UniProt P08659); assay: Biochemical firefly luciferase enzyme assay for NPC (AID 624030);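 note: purified P. pyralis luciferase at 10 nM with luciferin and ATP substrate; nearly all actives have a fitted effect of over 70% in size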
# Method in brief: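 Counter-screen for direct inhibition of the luciferase enzyme by approved-drug library compounds, run at 10 nM enzyme in 50 mM Tris acetate (final). Luminescence was read within 5 min of enzyme-buffer addition and normalized to PTC124 versus DMSO (0%).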
# [7] = S16 Schwann cell PMP22 intronic element beta-lactamase assay (AID 624044; calls by dose curve; note: nearly all actives have a fitted effect of over 15% in size)
# Method in brief: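 Rat S16 Schwann cells with beta-Lac driven by a PMP22 intronic element, compound-treated 24 h at 37 °C. LiveBLAzer FRET B/G read: 460 nm normalized to potassium clavulanate vs DMSO; 535 nm FRET as viability; concentration-effect curves classified.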
# [8] = qHTS profiling for inhibitors of Plasmodium falciparum proliferation (AID 504749); note: nearly all actives have a fitted effect of over 60% in size; note: potency is the fitted concentration of half-maximal effect; settings: P. falciparum in erythrocytes, SYBR Green DNA, 72 h, at 28.7 µM (top of the series)
# Method in brief: (§1)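 P. falciparum-infected erythrocytes (0.3% parasitemia, 2.5% hematocrit final) were exposed to compounds for 72 h at 37 C in 5% CO2, then lysed with SYBR Green buffer overnight at room temperature; parasite DNA fluorescence was normalized to artemisinin and DMSO controls.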
# [9] = system: CP201; assay: as above; settings: P. falciparum in erythrocytes, SYBR Green DNA, 72 h; series mostly up to 12.8 µM
# Method in brief: as §1
# [10] = system: CP262; assay: as above; settings: P. falciparum in erythrocytes, SYBR Green DNA, 72 h; series mostly up to 12.8 µM
# Method in brief: as §1
# [11] = system: CP266; assay: as above; settings: P. falciparum in erythrocytes, SYBR Green DNA, 72 h; series mostly up to 12.8 µM
# Method in brief: as §1
# [12] = system: DFO2036; assay: as above; settings: P. falciparum in erythrocytes, SYBR Green DNA, 72 h; series mostly up to 12.8 µM
# Method in brief: as §1
# [13] = system: FAB9; assay: as above; settings: P. falciparum in erythrocytes, SYBR Green DNA, 72 h; series mostly up to 12.8 µM
# Method in brief: as §1
# [14] = system: JCK; assay: as above; settings: P. falciparum in erythrocytes, SYBR Green DNA, 72 h; series mostly up to 12.8 µM
# Method in brief: as §1
# [15] = system: P94_40; assay: as above; settings: P. falciparum in erythrocytes, SYBR Green DNA, 72 h; series mostly up to 12.8 µM
# Method in brief: as §1
# [16] = system: PC15; assay: as above; settings: P. falciparum in erythrocytes, SYBR Green DNA, 72 h; series mostly up to 12.8 µM
# Method in brief: as §1
# [17] = system: PC49; assay: as above; settings: P. falciparum in erythrocytes, SYBR Green DNA, 72 h; series mostly up to 12.8 µM
# Method in brief: as §1
# [18] = system: W2; assay: as above; settings: P. falciparum in erythrocytes, SYBR Green DNA, 72 h; series mostly up to 12.8 µM
# Method in brief: as §1
# [19] = molecular target: DNA dC->dU-editing enzyme APOBEC-3G (Homo sapiens) (UniProt Q9HC16); assay: qHTS for inhibitors of Vif-A3G interactions: Validation (AID 588379)
# Method in brief: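 HeLa cells stably expressing Vif and A3G-eYFP, 700 cells/well, incubated overnight at 37 deg C, then exposed to compound overnight at 37 deg C. Inhibition of Vif-mediated degradation read as increased yellow fluorescence (Ex 488/Em 500-530) by laser-scanning cytometry.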
# [20] = molecular target: Cytochrome P450 3A4 (Homo sapiens) (UniProt P08684); assay: qHTS Assay for Activators of Cytochrome P450 3A4 (AID 885); note: nearly all actives have a fitted effect of over 65% in size; note: potency is the fitted concentration of half-maximal effect
# Method in brief: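 Steps: enzyme/substrate mix dispensed; compound added, 10 min RT; NADPH regeneration solution added, 60 min RT; luciferin detection buffer stops reaction; 20 min later luminescence measured.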
# [21] = measured here: cell count channel max response
# [22] = measured here: lipid channel max response
# Sequence of DNA dC->dU-editing enzyme APOBEC-3G (Homo sapiens) (Q9HC16 whole entry, looked up): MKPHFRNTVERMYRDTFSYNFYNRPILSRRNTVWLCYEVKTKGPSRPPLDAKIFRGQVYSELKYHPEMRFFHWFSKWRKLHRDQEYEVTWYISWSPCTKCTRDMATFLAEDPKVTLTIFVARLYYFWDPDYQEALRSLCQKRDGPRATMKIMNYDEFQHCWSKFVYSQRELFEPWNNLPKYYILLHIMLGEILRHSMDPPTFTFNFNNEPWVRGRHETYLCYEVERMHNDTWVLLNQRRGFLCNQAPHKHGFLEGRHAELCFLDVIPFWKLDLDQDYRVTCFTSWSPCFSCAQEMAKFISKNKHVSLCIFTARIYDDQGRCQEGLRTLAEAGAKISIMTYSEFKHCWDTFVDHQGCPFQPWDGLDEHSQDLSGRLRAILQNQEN
# Sequence of Ubiquitin carboxyl-terminal hydrolase 1 (Homo sapiens) (O94782 whole entry, looked up): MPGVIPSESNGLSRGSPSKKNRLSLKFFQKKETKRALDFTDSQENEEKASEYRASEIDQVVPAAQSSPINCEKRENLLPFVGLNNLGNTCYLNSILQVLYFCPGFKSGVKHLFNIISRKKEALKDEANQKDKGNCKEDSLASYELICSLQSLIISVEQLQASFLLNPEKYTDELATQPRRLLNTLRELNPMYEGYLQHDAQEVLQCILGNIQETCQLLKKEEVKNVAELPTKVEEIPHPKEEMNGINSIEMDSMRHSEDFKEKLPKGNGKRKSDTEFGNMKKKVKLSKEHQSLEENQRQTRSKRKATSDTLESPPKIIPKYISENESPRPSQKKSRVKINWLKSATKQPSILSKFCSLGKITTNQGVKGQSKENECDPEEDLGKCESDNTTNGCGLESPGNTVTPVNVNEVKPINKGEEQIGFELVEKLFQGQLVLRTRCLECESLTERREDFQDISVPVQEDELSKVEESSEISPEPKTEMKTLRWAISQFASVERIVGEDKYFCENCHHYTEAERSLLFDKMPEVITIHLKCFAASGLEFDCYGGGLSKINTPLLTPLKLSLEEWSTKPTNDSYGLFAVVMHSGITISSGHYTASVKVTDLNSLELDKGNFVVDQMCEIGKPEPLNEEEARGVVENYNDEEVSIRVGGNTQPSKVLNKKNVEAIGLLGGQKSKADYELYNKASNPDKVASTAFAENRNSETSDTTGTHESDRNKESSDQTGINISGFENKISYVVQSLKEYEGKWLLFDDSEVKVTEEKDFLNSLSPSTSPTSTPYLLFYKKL
# Sequence of Luciferin 4-monooxygenase (Photinus pyralis) (P08659 whole entry, looked up): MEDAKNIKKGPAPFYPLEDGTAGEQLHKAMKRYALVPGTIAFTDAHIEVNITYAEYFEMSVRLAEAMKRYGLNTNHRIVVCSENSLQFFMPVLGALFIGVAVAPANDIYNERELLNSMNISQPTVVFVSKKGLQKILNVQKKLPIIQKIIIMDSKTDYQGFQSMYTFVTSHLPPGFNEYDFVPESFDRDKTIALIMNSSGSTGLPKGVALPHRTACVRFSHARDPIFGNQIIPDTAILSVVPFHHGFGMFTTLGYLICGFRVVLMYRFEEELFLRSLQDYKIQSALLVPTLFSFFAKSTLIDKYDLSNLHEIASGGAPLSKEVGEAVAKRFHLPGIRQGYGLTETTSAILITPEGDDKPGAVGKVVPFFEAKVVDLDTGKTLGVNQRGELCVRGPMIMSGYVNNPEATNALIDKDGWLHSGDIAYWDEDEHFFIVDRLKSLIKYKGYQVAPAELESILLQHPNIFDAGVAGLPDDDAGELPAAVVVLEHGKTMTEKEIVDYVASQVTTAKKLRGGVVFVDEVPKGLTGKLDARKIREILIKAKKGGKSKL
# Sequence of Cytochrome P450 3A4 (Homo sapiens) (P08684 whole entry, looked up): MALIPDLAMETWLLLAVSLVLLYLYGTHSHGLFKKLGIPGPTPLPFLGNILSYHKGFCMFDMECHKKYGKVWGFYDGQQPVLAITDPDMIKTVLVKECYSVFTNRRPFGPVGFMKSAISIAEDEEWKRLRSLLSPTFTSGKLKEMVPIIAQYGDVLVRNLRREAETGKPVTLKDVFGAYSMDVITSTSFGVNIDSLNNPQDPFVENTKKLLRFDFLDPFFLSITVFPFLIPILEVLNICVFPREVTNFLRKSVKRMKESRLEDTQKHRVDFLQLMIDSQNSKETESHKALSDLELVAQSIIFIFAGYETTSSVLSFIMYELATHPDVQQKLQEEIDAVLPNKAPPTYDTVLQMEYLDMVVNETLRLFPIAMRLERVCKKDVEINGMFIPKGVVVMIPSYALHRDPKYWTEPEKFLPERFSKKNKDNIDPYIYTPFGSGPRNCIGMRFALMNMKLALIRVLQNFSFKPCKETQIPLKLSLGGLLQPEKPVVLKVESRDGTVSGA
smiles,measurement,setting,value
CCC(C)C(=O)OC1CC(O)C=C2C=CC(C)C(CCC(O)CC(O)CC(=O)O)C21 (stereo not given),Potency,[1],inactive
same,Potency,[2],inactive
same,Potency,[3],inactive
same,"activity change, negative = inhibition",[4],5.21% (inactive)
same,max response,[4]; [21],11.3%
same,max response,[4]; [22],17.6%
same,Potency,[5],inactive
same,Potency,[6],inactive
same,Potency,[7],inactive
same,"activity, negative = inhibition",[8]; parasite line A,-1.64% (inactive)
same,"activity, negative = inhibition",[8]; parasite line B,-21.8% (inactive)
same,Potency,[9],inactive
same,Potency,[10],inactive
same,Potency,[11],inactive
same,Potency,[12],inactive
same,Potency,[13],inactive
same,Potency,[14],inactive
same,Potency,[15],inactive
same,Potency,[16],inactive
same,Potency,[17],inactive
same,Potency,[18],inactive
CCCCCCCCCc1ccc(OCCOCCOCCOCCOCCOCCOCCOCCOCCO)cc1,Potency,[2],inactive
same,Potency,[3],inactive
same,"activity change, negative = inhibition",[4],-9.66% (inactive)
same,max response,[4]; [21],4.66%
same,max response,[4]; [22],-5.26%
same,Potency,[6],inactive
same,"activity, negative = inhibition",[8]; parasite line B,-22.2% (inactive)
same,Potency,[9],inactive
same,Potency,[10],inactive
same,Potency,[11],inactive
same,Potency,[12],inactive
same,Potency,[13],inactive
same,Potency,[14],inactive
same,Potency,[15],inactive
same,Potency,[16],inactive
same,Potency,[17],inactive
same,Potency,[18],15.1 µM (active)
O=c1ccn([C@H]2C[C@H](O)[C@@H](CO)O2)c(=O)[nH]1,Potency,[1],inactive
same,"activity change, negative = inhibition",[4],5.4% (inactive)
same,max response,[4]; [21],9.77%
same,max response,[4]; [22],16.3%
same,Potency,[5],inactive
same,outcome,[19],inactive
CCC(=O)O[C@@]1(C(=O)CCl)C(C)CC2C3CCC4=CC(=O)C=C[C@@]4(C)[C@]3(F)C(O)C[C@]21C (stereo not given in full),Potency,[20],inactive
same,Potency,[2],inactive
same,Potency,[3],inactive
same,"activity change, negative = inhibition",[4],11.7% (inactive)
same,max response,[4]; [21],9.83%
same,max response,[4]; [22],20.1%
same,Potency,[6],inactive
same,Potency,[7],inactive
same,Potency,[12],10 µM (active)
same,Potency,[13],inactive
same,Potency,[14],inactive
same,Potency,[15],11.2 µM (active)
same,Potency,[17],inactive
same,Potency,[18],5.36 µM (active)
C[C@@]12CCC(=O)C=C1C=CC1C2CC[C@]2(C)C1CC[C@@]21CCC(=O)O1 (stereo not given in full),Potency,[1],inactive
same,Potency,[20],15.8 µM (active)
same,Potency,[2],inactive
same,Potency,[3],inactive
same,"activity change, negative = inhibition",[4],7.74% (inactive)
same,max response,[4]; [21],3.63%
same,max response,[4]; [22],12.9%
same,Potency,[6],inactive
same,Potency,[7],inactive
same,"activity, negative = inhibition",[8]; parasite line B,-24.2% (inactive)
same,Potency,[9],inactive
same,Potency,[10],inactive
same,Potency,[11],inactive
same,Potency,[12],inactive
same,Potency,[13],inactive
same,Potency,[14],inactive
same,Potency,[15],inactive
same,Potency,[16],inactive
same,Potency,[17],inactive
same,Potency,[18],inactive
CC(C)[C@H]1CC[C@@H](C)C[C@H]1O,Potency,[1],inactive
same,"activity change, negative = inhibition",[4],-5.33% (inactive)
same,max response,[4]; [21],-11.9%
same,max response,[4]; [22],-15.2%
same,Potency,[5],inactive
same,outcome,[19],inactive
Nc1ccn([C@@H]2O[C@H](CO)[C@@H](OP(=O)(O)O)[C@H]2O)c(=O)n1,"activity change, negative = inhibition",[4],4.4% (inactive)
same,max response,[4]; [21],7.76%
same,max response,[4]; [22],8.34%
same,Potency,[5],inactive
same,outcome,[19],inactive
CC(=O)OCC(=O)[C@@]12OC3(CCCC3)OC1CC1C3CCC4=CC(=O)C=C[C@@]4(C)[C@]3(F)C(O)C[C@]12C (stereo not given in full),Potency,[2],inactive
same,Potency,[3],inactive
same,"activity change, negative = inhibition",[4],9.16% (inactive)
same,max response,[4]; [21],-2.26%
same,max response,[4]; [22],7.71%
same,Potency,[6],inactive
same,Potency,[7],inactive
same,Potency,[9],inactive
same,Potency,[10],inactive
same,Potency,[11],inactive
same,Potency,[13],inactive
same,Potency,[14],inactive
same,Potency,[15],12.6 µM (active)
same,Potency,[16],inactive
same,Potency,[17],inactive
same,Potency,[18],10.7 µM (active)
O=C(O)C1OC(O)C(O)C(O)C1O (stereo not given),Potency,[1],inactive
same,"activity change, negative = inhibition",[4],-3.53% (inactive)
same,max response,[4]; [21],-1.15%
same,max response,[4]; [22],-5.5%
same,Potency,[5],inactive
same,outcome,[19],inactive
C#C[C@]1(O)CCC2C3CCC4=CC(=O)CCC4C3CC[C@@]21C (stereo not given in full),Potency,[2],inactive
same,Potency,[3],inactive
same,"activity change, negative = inhibition",[4],3.02% (inactive)
same,max response,[4]; [21],2.28%
same,max response,[4]; [22],5.87%
same,Potency,[5],inactive
same,Potency,[6],inactive
NC(CCC(=O)N[C@@H](CS)C(=O)NCC(=O)O)C(=O)O (stereo not given in full),Potency,[1],inactive
same,Potency,[2],inactive
same,Potency,[3],inactive
same,"activity change, negative = inhibition",[4],8.76% (inactive)
same,max response,[4]; [21],11.9%
same,max response,[4]; [22],24.8%
same,Potency,[5],inactive
same,Potency,[6],inactive
same,Potency,[7],inactive
same,Potency,[9],inactive
same,Potency,[10],inactive
same,Potency,[11],inactive
same,Potency,[12],6.31 µM (active)
same,Potency,[15],3.55 µM (active)
same,Potency,[16],5.01 µM (active)
same,Potency,[18],3.01 µM (active)
CCOC(=O)C1=CC(OC(CC)CC)C(NC(C)=O)C(N)C1 (stereo not given),Potency,[20],inactive
same,Potency,[2],inactive
same,Potency,[3],inactive
same,"activity change, negative = inhibition",[4],11.6% (inactive)
same,max response,[4]; [21],14.9%
same,max response,[4]; [22],27.8%
same,Potency,[5],inactive
same,Potency,[6],inactive
same,Potency,[7],inactive
same,"activity, negative = inhibition",[8]; parasite line A,0.564% (inactive)
same,"activity, negative = inhibition",[8]; parasite line B,-0.576% (inactive)
same,Potency,[9],inactive
same,Potency,[10],inactive
same,Potency,[11],inactive
same,Potency,[12],inactive
same,Potency,[13],inactive
same,Potency,[14],inactive
same,Potency,[15],inactive
same,Potency,[16],inactive
same,Potency,[17],inactive
same,Potency,[18],6.75 µM (active)
CC1(C)S[C@H]2C(NC(=O)[C@@H](N)c3ccc(O)cc3)C(=O)N2[C@@H]1C(=O)O (stereo not given in full),Potency,[1],inactive
same,Potency,[2],inactive
same,Potency,[3],inactive
same,"activity change, negative = inhibition",[4],9.47% (inactive)
same,max response,[4]; [21],17.1%
same,max response,[4]; [22],32.6%
same,Potency,[5],inactive
same,Potency,[6],inactive
same,Potency,[7],inactive
same,"activity, negative = inhibition",[8]; parasite line A,-0.804% (inactive)
same,Potency,[9],inactive
same,Potency,[10],inactive
same,Potency,[11],inactive
same,Potency,[12],inactive
same,Potency,[13],inactive
same,Potency,[14],inactive
same,Potency,[15],inactive
same,Potency,[16],inactive
same,Potency,[17],inactive
same,Potency,[18],inactive
